From PubChem BioAssay (NCI)
The panel holds about 83,000 compounds, 20% with a hit somewhere; the sample as a whole holds those more often.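 Assay: single dose, 48 h. Readout: percent growth (0 = no net growth; negative = cell death). Active: <10.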 Active and inactive are the calls of the source.

Test system: K-562 leukemia
Experiment: NCI-60 one-dose screen, 48 h (100 = growth as untreated, 0 = no growth, -100 = all killed)
Conditions: 10 µM unless noted

| SMILES | growth |
| --- | --- |
| COc1ccc(/C(=C\c2cc(OC)c(OC)c(OC)c2)C(=O)N2CCNCC2)cc1 | 92.4% (inactive) |
| O=c1c2sc3ncc(Cl)cc3c2nnn1-c1cccc(Cl)c1 | 68.1% (inactive) |
| F | 60.9% [6.87 mM] (inactive) |
| CC1=C(C(=O)Nc2ccc(F)cc2)C(c2ccc(C)cc2)C2=C(CC(C)(C)CC2=O)N1 (stereo unspecified) | 93.3% (inactive) |
| CC[C@H](Nc1nc(N)nc(C2CC2)c1C#N)c1nc2cccc(NCc3ccc(C(=O)NO)cc3)c2c(=O)n1-c1ccccc1 | -14% (active) |
| CC(C)N1CCN(c2ccncc2S(=O)(=O)N2CCN(C)CC2)CC1 | 98% (inactive) |
| c1ccc(C(CC2=NCCCN2)c2ccccc2)cc1 | 107% (inactive) |
| Clc1ccc2c(c1)-c1ccccc1C1=NCCN12 | 9.07% (active) |
| O=C(C=P(c1ccccc1)(c1ccccc1)c1ccccc1)CCl | -6.42% (active) |
| COc1cc(/C=C/C(=O)c2ccc(NC(=O)CSc3nnc(-c4ccc(Cl)cc4)n3-c3ccccc3)cc2)cc(OC)c1OC | 44.3% (inactive) |
| OC(c1cc2cc(Cl)ccc2c2cc(C(F)(F)F)ccc12)C1CCCCN1 (stereo unspecified) | -76.8% (active) |
| Clc1cc(Br)ccc1-c1ccc(CNCC2CCNCC2)o1 | 18.9% (inactive) |
| CN1CCN(Cc2ccc(NC(=O)c3cncc(C#Cc4ncc5cnccn45)c3)cc2C(F)(F)F)CC1 | 8.73% (active) |
| CC1=C(C(=O)Nc2ccc(F)cc2)C(c2ccc(Cl)cc2)C2=C(CC(C)(C)CC2=O)N1 (stereo unspecified) | 74% (inactive) |
| CCOC(=O)c1ccc(N(CCC(=O)O)C(C)=O)cc1 | 103% (inactive) |
| O=c1[nH]c2cc(Cl)c(Cl)cc2o1 | 102% (inactive) |
| CC(COC(=O)c1ccccc1)N1CC2CCC(C1)O2 (stereo unspecified) | 97.3% (inactive) |
| CC[C@H](Nc1nc(C)nc(N)c1C#N)c1nc2cccc(NCc3ccc(C(=O)NO)cc3)c2c(=O)n1-c1ccccc1 | 2.24% (active) |
| Cc1cc(NC(=O)C2c3ccccc3C(=O)N(CC(C)C)C2c2cccs2)no1 (stereo unspecified) | 3.46% (active) |

| SMILES | growth |
| --- | --- |
| Clc1ccc2c(c1)-n1cccc1C(c1ccc3ccccc3c1)=NC2 | 49.4% (inactive) |
| CCC1CCc2nc3sc(C(=O)Nc4cccc(F)c4)c(N)c3cc2C1 (stereo unspecified) | 28.6% (inactive) |
| CCn1c(CN2CCN(Cc3ccccc3)CC2)nc2cc(NC(=O)c3cccs3)ccc21 | -27.5% (active) |
| CCN(CC)CCCNc1cccc2c(C)cc(OC)nc12 | 92.3% (inactive) |
| COc1ccc(-c2cn(-c3cccc(C(=O)/C=C/c4ccc(O)c(OC)c4)c3)c(=O)[nH]2)cc1 | 25.7% (inactive) |
| COc1ccc(/C=c2\c(=O)n(-c3ccccc3)c3nn4c(n23)=NNC42CCCCC2)cc1 | 109% (inactive) |
| CCNC(=S)N(Cc1ccccc1)Cc1ccccc1 | 100% (inactive) |
| CCCCCCCCCCCCCCCc1cc(O)ccc1[N+](=O)[O-] | 67.7% (inactive) |
| COC1=CC(c2ccc[nH]2)=N/C1=C\c1[nH]c(C)c(C(=O)CCCCCCCCC(=O)O[C@H]2CC[C@H]3C4CCc5cc(O)ccc5C4CC[C@]23C)c1C (stereo partly specified) | 13.1% (inactive) |
| CCc1oc2ccccc2c1C(=O)c1cc(I)c(O)c(I)c1 | 25% (inactive) |
| Cc1ccc(N=CNN=C(N)N)cc1 | 87.8% (inactive) |
| CCCCN(CCCC)CCCN=c1nc2c(c(N)n1-c1ccccc1)c(=S)n(-c1ccccc1)c(=S)n2-c1ccccc1 | -90.3% (active) |
| [Ag].[Ag].[NH-]S(=O)(=O)c1ccc(N=Nc2cc(N=Nc3ccc(S([NH-])(=O)=O)cc3)c3c(NC(=O)C(Cl)Cl)cccc3c2OC(=O)C(Cl)Cl)cc1.[c-]1nccs1.[c-]1nccs1 | 83.8% (inactive) |
| COc1cc(NCCCCC(C)N)c2nccc(C)c2c1 (stereo unspecified) | 80.4% (inactive) |
| COC(=O)C(C)NC1=C(Cl)C(=O)C(NC(C)C(=O)OC)=C(Cl)C1=O (stereo unspecified) | 109% (inactive) |
| COc1cc2nccc(Oc3ccc(NC(=O)C4(C(=O)Nc5ccc(F)cc5)CC4)cc3)c2cc1OC(=O)c1ccc(N)cc1 | -20.9% (active) |
| O=C(NO)c1ccc(NCc2csc3ccccc23)cc1 | 62% (inactive) |
| COc1ccc2[nH]c(O)c(/C=c3/ccc4c(c3)N=C(c3ccc(F)cc3)N=4)c2c1 | 57.7% (inactive) |
| CCN(CC)CCCC(C)N/C(c1cccc(OC)c1)=c1\c(=O)[nH]n(-c2c3ccccc3nc3ccccc23)c(=O)\c1=C(/NC(C)CCCN(CC)CC)c1cccc(OC)c1 (stereo unspecified) | -22.1% (active) |

Test system: MALME-3M melanoma
Experiment: as above
Conditions: 10 µM unless noted

| SMILES | growth |
| --- | --- |
| COc1ccc(/C(=C\c2cc(OC)c(OC)c(OC)c2)C(=O)N2CCNCC2)cc1 | 108% (inactive) |
| O=c1c2sc3ncc(Cl)cc3c2nnn1-c1cccc(Cl)c1 | 75.3% (inactive) |
| F | -28.9% [6.87 mM] (active) |
| CC1=C(C(=O)Nc2ccc(F)cc2)C(c2ccc(C)cc2)C2=C(CC(C)(C)CC2=O)N1 (stereo unspecified) | 102% (inactive) |
| CC[C@H](Nc1nc(N)nc(C2CC2)c1C#N)c1nc2cccc(NCc3ccc(C(=O)NO)cc3)c2c(=O)n1-c1ccccc1 | -2.35% (active) |
| CC(C)N1CCN(c2ccncc2S(=O)(=O)N2CCN(C)CC2)CC1 | 113% (inactive) |
| c1ccc(C(CC2=NCCCN2)c2ccccc2)cc1 | 93.2% (inactive) |
| Clc1ccc2c(c1)-c1ccccc1C1=NCCN12 | 11.5% (inactive) |
| O=C(C=P(c1ccccc1)(c1ccccc1)c1ccccc1)CCl | -69.7% (active) |
| COc1cc(/C=C/C(=O)c2ccc(NC(=O)CSc3nnc(-c4ccc(Cl)cc4)n3-c3ccccc3)cc2)cc(OC)c1OC | 101% (inactive) |
| OC(c1cc2cc(Cl)ccc2c2cc(C(F)(F)F)ccc12)C1CCCCN1 (stereo unspecified) | -61.9% (active) |
| Clc1cc(Br)ccc1-c1ccc(CNCC2CCNCC2)o1 | -4.35% (active) |
| CN1CCN(Cc2ccc(NC(=O)c3cncc(C#Cc4ncc5cnccn45)c3)cc2C(F)(F)F)CC1 | 14.7% (inactive) |
| CC1=C(C(=O)Nc2ccc(F)cc2)C(c2ccc(Cl)cc2)C2=C(CC(C)(C)CC2=O)N1 (stereo unspecified) | 160% (inactive) |
| CCOC(=O)c1ccc(N(CCC(=O)O)C(C)=O)cc1 | 99.8% (inactive) |
| O=c1[nH]c2cc(Cl)c(Cl)cc2o1 | 117% (inactive) |
| CC(COC(=O)c1ccccc1)N1CC2CCC(C1)O2 (stereo unspecified) | 104% (inactive) |
| CC[C@H](Nc1nc(C)nc(N)c1C#N)c1nc2cccc(NCc3ccc(C(=O)NO)cc3)c2c(=O)n1-c1ccccc1 | 2.94% (active) |
| Cc1cc(NC(=O)C2c3ccccc3C(=O)N(CC(C)C)C2c2cccs2)no1 (stereo unspecified) | -62.1% (active) |

| SMILES | growth |
| --- | --- |
| Clc1ccc2c(c1)-n1cccc1C(c1ccc3ccccc3c1)=NC2 | 97.8% (inactive) |
| CCC1CCc2nc3sc(C(=O)Nc4cccc(F)c4)c(N)c3cc2C1 (stereo unspecified) | 34.8% (inactive) |
| CCn1c(CN2CCN(Cc3ccccc3)CC2)nc2cc(NC(=O)c3cccs3)ccc21 | -72.8% (active) |
| CCN(CC)CCCNc1cccc2c(C)cc(OC)nc12 | 107% (inactive) |
| COc1ccc(-c2cn(-c3cccc(C(=O)/C=C/c4ccc(O)c(OC)c4)c3)c(=O)[nH]2)cc1 | 72.5% (inactive) |
| COc1ccc(/C=c2\c(=O)n(-c3ccccc3)c3nn4c(n23)=NNC42CCCCC2)cc1 | 97.8% (inactive) |
| CCNC(=S)N(Cc1ccccc1)Cc1ccccc1 | 105% (inactive) |
| CCCCCCCCCCCCCCCc1cc(O)ccc1[N+](=O)[O-] | 96.4% (inactive) |
| COC1=CC(c2ccc[nH]2)=N/C1=C\c1[nH]c(C)c(C(=O)CCCCCCCCC(=O)O[C@H]2CC[C@H]3C4CCc5cc(O)ccc5C4CC[C@]23C)c1C (stereo partly specified) | 40.5% (inactive) |
| CCc1oc2ccccc2c1C(=O)c1cc(I)c(O)c(I)c1 | 53% (inactive) |
| Cc1ccc(N=CNN=C(N)N)cc1 | 114% (inactive) |
| CCCCN(CCCC)CCCN=c1nc2c(c(N)n1-c1ccccc1)c(=S)n(-c1ccccc1)c(=S)n2-c1ccccc1 | -91.5% (active) |
| [Ag].[Ag].[NH-]S(=O)(=O)c1ccc(N=Nc2cc(N=Nc3ccc(S([NH-])(=O)=O)cc3)c3c(NC(=O)C(Cl)Cl)cccc3c2OC(=O)C(Cl)Cl)cc1.[c-]1nccs1.[c-]1nccs1 | 67.4% (inactive) |
| COc1cc(NCCCCC(C)N)c2nccc(C)c2c1 (stereo unspecified) | 98% (inactive) |
| COC(=O)C(C)NC1=C(Cl)C(=O)C(NC(C)C(=O)OC)=C(Cl)C1=O (stereo unspecified) | 72.2% (inactive) |
| COc1cc2nccc(Oc3ccc(NC(=O)C4(C(=O)Nc5ccc(F)cc5)CC4)cc3)c2cc1OC(=O)c1ccc(N)cc1 | 26% (inactive) |
| O=C(NO)c1ccc(NCc2csc3ccccc23)cc1 | 60.8% (inactive) |
| COc1ccc2[nH]c(O)c(/C=c3/ccc4c(c3)N=C(c3ccc(F)cc3)N=4)c2c1 | -18.6% (active) |
| CCN(CC)CCCC(C)N/C(c1cccc(OC)c1)=c1\c(=O)[nH]n(-c2c3ccccc3nc3ccccc23)c(=O)\c1=C(/NC(C)CCCN(CC)CC)c1cccc(OC)c1 (stereo unspecified) | -93.9% (active) |
